# Source: PubChem BioAssay (National Center for Advancing Translational Sciences (NCATS))
# Rows were chosen to be rich in hits. Some 19% of all compounds tested hit in one or more screens of this group.
# TDP1 cell CPT: growth inhibition of DT40 Tdp1-/-;hTDP1 cells with camptothecin (screen for TDP1 inhibitors) | chicken DT40 Tdp1-/-;hTDP1 cells + 20 nM CPT, ATP luminescence, 48 h | Potency, µM (highest dose often 46.2 µM), without a hit: at the highest dose activity change, negative = growth inhibition, actives largely listed as inhibitors | actives 12% (n = 420,000); note: nearly all actives have a fitted effect of over 55% in size
#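 Cell growth measured by CellTiter-Glo luminescence after a minimum 48 h, 37 C compound exposure with 20 nM CPT in Tdp1-knockout DT40 cells stably expressing hTDP1, seeded 400/well; qHTS titration format.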
# HT1080-NT tox: kills 2HG-producing HT-1080-NT fibrosarcoma cells. HT-1080-NT fibrosarcoma viability, CellTiter-Glo ATP luminescence, 48 h. Potency, µM (series often up to 46.1 µM), for the others: at the top dose activity, negative = less viability, most hits filed as cytotoxic. actives 1.6% (n = 360,000);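 note: NT is the 2HG producing partner of a matched IDH1 knockdown line; 0% = DMSO-treated cells and -100% = media-only wells without cells; nearly all actives have a fitted effect of over 55% in size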
#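 Luminescent CellTiter-Glo readout after 48 hours of compound exposure at 37 degrees C defined viability of HT-1080-NT cells. Activity was normalized to DMSO wells and cell-free media wells; concentration-response curves were fitted and assigned curve classes.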
# HT1080 IDH1KD tx: toxicity to HT-1080 IDH1 knockdown cells (counter line). actives 2% (n = 360,000). Potency, µM (doses to about 46.1 µM), inactives show at the top dose activity, negative = toxicity, usual class: cytotoxic. HT-1080 IDH1 knockdown viability, ATP luminescence, 48 h;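 note: 0% = DMSO wells and -100% = cell-free medium wells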
#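 Using the IDH1-knockdown HT-1080 line run in the same batch and compound series as the NT line, viability after 48 h at 37 °C was determined by CellTiter-Glo luminescence and expressed as % activity.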
# KB-V1 MDR tox: kills drug-selected multidrug resistant KB-V1 cells; KB-V1 MDR cells viability, CellTiter-Glo, 72 h; Potency, µM (series often up to 46.1 µM), most hits filed as cytotoxic; actives 3.4% (n = 400,000); note: nearly all actives have a fitted effect of over 60% in size
#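 KB-V1, DMEM (no phenol red) + 10% FBS; cpd pin-transferred, titration series; 72 h, 37 degrees C; CellTiter-Glo, luminescence. Data normalized, curve-fit.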
# KB-3-1 cytotox: KB-3-1 parental cell cytotoxicity; KB-3-1 viability, CellTiter-Glo ATP luminescence, 72 h; Potency, µM (highest dose often 46.1 µM), actives largely listed as cytotoxic; actives 1.4% (n = 400,000); AID 1347075; note: nearly all actives have a fitted effect of over 60% in size
#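 72 h, 37 °C compound treatment of KB-3-1 parental cells; CellTiter-Glo added, 10 min, luminescence read. Data corrected against DMSO-only plates and normalized before curve fitting.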
# DT40 TDP1 no CPT: qHTS for Inhibitors of human tyrosyl-DNA phosphodiesterase 1 (TDP1): qHTS in cells in absence of CPT; Potency, µM (titrated, usually from 46.2 µM), for inactives: at the highest dose activity change, negative = growth inhibition, most hits filed as inhibitors; AID 686978, 2013; actives 15% (n = 420,000); DT40 Tdp1-/- hTDP1 cells, no CPT, ATP luminescence, 48 h; note: nearly all actives have a fitted effect of over 55% in size
#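 Seeded 400 DT40-hTDP1 cells/well (vehicle DMSO, no 20 nM CPT); pinned compounds; ≥48 hr at 37 °C; CellTiter-Glo luminescence as viability measure.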
# Numbers without * were called inactive; i = inactive; ? = inconclusive; . = no result given; [ ] = remark or other dose. Calls come from the whole dose curve; as a rule, active = well fitted curve in the direction sought with a large enough effect; inconclusive = small, poorly fitted or top-dose-only effect, or another doubt; inactive = no such curve, though single readings can be large; an effect the other way counts as inactive or inconclusive. Unless noted, % is set by controls: 0 for no effect and ±100 for the full control effect; potency is the fitted concentration of half-maximal effect.
SMILES,TDP1 cell CPT,HT1080-NT tox,HT1080 IDH1KD tx,KB-V1 MDR tox,KB-3-1 cytotox,DT40 TDP1 no CPT
Cc1ccc(NC(=O)Cn2c(=O)n(-c3ccccc3)c(=O)c3ccc(C(=O)NCc4ccc5c(c4)OCO5)cc32)c(C)c1,?,.,.,?,i,-13.6%
CCN(CC)CCNc1ncnc2c1sc1nc(N3CCCC3)c3c(c12)CC(C)(C)OC3,?,16.4µM*,18.4µM*,i,i,?
Cc1cc(OCC(=O)OCC(=O)N(C)C2CCS(=O)(=O)C2)ccc1Cl (centres undefined),12.2%,-3.9%,7.3%,i,i,-3.7%
O=C(N/N=C/c1cccs1)c1ccc2ncccc2c1,1.3%,-4.7%,-21.3%,i,i,-1.5%
Cn1nnnc1SCCNCc1cc(Cl)ccc1OCc1ccccc1,25.9µM*,-5.9%,-0.5%,5.17µM*,i,23.1µM*
COc1cc2nc(NCCC(C)C)n3nc(-c4ccccc4)nc3c2cc1OC,?,.,.,i,i,?
O=C(CSc1ccccc1Cl)N1CCOCC1,5.7%,10.6%,10.0%,i,i,-0.6%
COc1ccc(C(CCN2CCOCC2)c2c(OC)cc(OC)c3c(C)cc(=O)oc23)cc1 (centres undefined),23.1µM*,-5.2%,-7.8%,i,i,18.4µM*
COc1ccc(-c2cc(C(=O)N/N=C/c3ccc(OC)c(COCC(F)(F)C(F)F)c3)c3ccccc3n2)c(OC)c1,5.8µM*,-1.8%,1.6%,i,i,5.8µM*
O=C(c1cccc(-c2nnc(-c3ccccc3)o2)c1)N1CCCCC1,?,-12.3%,5.8%,?,i,14.6µM*
COc1cc(S(=O)(=O)Nc2ccc3c(c2)C(=O)N(C)C3=O)ccc1NC(C)=O,-10.8%,11.3%,13.0%,i,i,-9.2%
COc1ccc(Cl)cc1NC(=O)CN(c1ccccc1)S(=O)(=O)N(C)C,29.1µM*,-23.7%,-17.9%,?,?,18.4µM*
O=C(Nc1ccccc1)N1CCn2c1nc1ccccc12,?,-12.6%,-12.7%,i,i,?
CCCCCC(=O)O[C@H](CC(=O)O)C[N+](C)(C)C,7.7%,.,.,.,.,-11.1%
CN(CC(=O)Nc1cccc(S(=O)(=O)N2CCCC2)c1)CC(=O)Nc1ccc(Cl)c(C(F)(F)F)c1,?,9.2µM*,18.4µM*,i,?,16.4µM*
CN(C)c1ccc(NC(=O)Nc2ccc3snnc3c2)cc1,-0.6%,11.5%,8.5%,i,i,-15.4%
Cc1cccc(N2CCN(C(=O)CC(NC(=O)c3ccccc3Cl)c3ccccc3)CC2)c1C (centres undefined),18.4µM*,-17.2%,-15.7%,i,i,?
CCOc1ccccc1CNC(=O)c1cc2oc3ccccc3c2n1CC,25.9µM*,-28.0%,?,?,?,18.4µM*
Cc1ccc(O)c(CCc2ccc(O)cc2)n1,3.3%,3.4%,12.7%,i,i,-19.6%
Cc1sc(N/N=C/c2cc([N+](=O)[O-])ccc2O)nc1-c1ccccc1,14.6µM*,-8.1%,-0.6%,i,i,14.6µM*
CN(CCCCCCCCCCN(C)C(=O)Oc1cccc([N+](C)(C)C)c1)C(=O)Oc1cccc([N+](C)(C)C)c1,2.31µM*,-10.7%,-28.4%,i,i,0.82µM*
CCCCNC(=O)c1cc2c(=O)n3cccc(C)c3nc2n(CCN2CCOCC2)c1=N,?,5.9%,15.9%,10.3µM*,i,?
O=C(NCCCN1CCOCC1)c1cccc(S(=O)(=O)Nc2cc(Cl)ccc2Cl)c1,1.4%,-9.9%,-5.6%,i,i,0.6%
